Hits are enriched below; roughly 17% of the tested compounds scored in any of these assays.
TGFb SMAD3 inh: blocks TGF-b signaling. Potency, µM (series often up to 46.1 µM), for the others: at the top dose activity, negative = inhibition, most hits filed as inhibitors. 410,000 tested, 1.2% active. HepG2 CAGA-GFP TGF-b/SMAD3 reporter, GFP fluorescence, 18 h; TGF-beta stimulated, 500 pg/mL final; further: on the % scale 0 is the no-effect control and ±100 the full control effect; nearly all actives have a fitted effect of over 65% in size
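TGF-beta reporter screen: HEPG2 CAGA-GFP, 1% FBS, 500 pg/mL TGF-beta final, 18 h; per-cell GFP summed per well; curves fitted and categorized by class.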
DT40 TDP1 no CPT: qHTS for Inhibitors of human tyrosyl-DNA phosphodiesterase 1 (TDP1): qHTS in cells in absence of CPT. 420,000 tested, 15% active. DT40 Tdp1-/- hTDP1 cells, no CPT, ATP luminescence, 48 h. AID 686978, 2013. Potency, µM (top dose mostly 46.2 µM), for inactives: at the highest dose activity change, negative = growth inhibition, usual class: inhibitors; further: on the % scale 0 is the no-effect control and ±100 the full control effect; nearly all actives have a fitted effect of over 55% in size
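Cells were dispensed at 400 per well, compounds added by pin tool, plates incubated ≥48 hr at 37 °C, then CellTiter-Glo added for 30 min at room temperature before luminescence reading. Line: DT40 Tdp1-/- complemented with hTDP1; camptothecin omitted.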
DT40 TDP1 CPT: growth inhibition of DT40 Tdp1-/-;hTDP1 cells with camptothecin (screen for TDP1 inhibitors). chicken DT40 Tdp1-/-;hTDP1 cells + 20 nM CPT, ATP luminescence, 48 h. Potency, µM (doses to about 46.2 µM), without a hit: at the top dose activity change, negative = growth inhibition, usual class: inhibitors. 420,000 tested, 12% active; further: on the % scale 0 is the no-effect control and ±100 the full control effect; nearly all actives have a fitted effect of over 55% in size
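Chicken DT40 Tdp1-/- cells complemented with human TDP1, 400 cells/well, exposed to compounds plus 20 nM camptothecin for at least 48 h at 37 C; viability read as ATP content by CellTiter-Glo luminescence.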
HepG2 tox: HepG2 cytotoxicity, counter-screen for TGF-b inhibitors | AID 588856 | 410,000 tested, 0.76% active | HepG2 CAGA-GFP viability, ATP luminescence, 18 h | Potency, µM (highest dose often 46.1 µM), for inactives: at the highest dose activity change, negative = cytotoxicity, usual class: cytotoxic
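CellTiter-Glo luminescence gave cytotoxicity after 18 hours at 37 degrees C. The cells were HepG2 CAGA-GFP in 1% FBS DMEM, stimulated with 500 pg/mL TGF-beta after compound addition. %Activity was normalised to no-cell wells (complete cell-killing) and DMSO (no toxicity), and curves were fitted and classified.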
HT1080-NT tox: kills 2HG-producing HT-1080-NT fibrosarcoma cells; Potency, µM (top dose mostly 46.1 µM), inactives show top-dose activity, negative = less viability, usual class: cytotoxic; HT-1080-NT fibrosarcoma viability, CellTiter-Glo ATP luminescence, 48 h; 360,000 tested, 1.6% active;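 further: NT is the 2HG producing partner of a matched IDH1 knockdown line; 0% = DMSO-treated cells and -100% = media-only wells without cells; nearly all actives have a fitted effect of over 55% in size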
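Read-out is CellTiter-Glo luminescence after 10 minutes at room temperature, following 48 hours' compound treatment of HT-1080-NT cells (750 cells/well, RPMI, 5% FBS, 37 degrees C).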
HT1080 IDH1KD tx: toxicity to HT-1080 IDH1 knockdown cells (counter line) | Potency, µM (series often up to 46.1 µM), for the others: at the top dose activity, negative = toxicity, most hits filed as cytotoxic | HT-1080 IDH1 knockdown viability, ATP luminescence, 48 h | AID 686971 | 360,000 tested, 2% active;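 further: 0% = DMSO wells and -100% = cell-free medium wells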
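IDH1KD HT-1080 cells, 750/well, RPMI + 5% FBS; compound pinned after 2 h settling; 48 h, 37 °C; CellTiter-Glo luminescence; % activity normalised to DMSO and no-cell wells; curves fitted, classed by r2 and efficacy.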
The depositor's hits bear a star; ? = inconclusive; . = not tested or not shown; [ ] = remark or other dose. The call rests on the fitted dose curve; in most records, active means well fitted curve in the direction sought with a large enough effect; inconclusive means small, poorly fitted or top-dose-only effect, or another doubt; inactive means no such curve, though single readings can be large; an effect the other way counts as inactive or inconclusive. Potency means the concentration at half of the fitted maximal effect.

SMILES | TGFb SMAD3 inh | DT40 TDP1 no CPT | DT40 TDP1 CPT | HepG2 tox | HT1080-NT tox | HT1080 IDH1KD tx
O=c1[nH]c(=O)n(CCc2ccccc2)c(O)c1C=NCc1ccc2c(c1)OCO2 | 18% | -2% | -15% | -3% | -4% | -7%
CCOC(=O)C1(c2ccccc2)CCN(CCC(=O)Nc2ccc(C(=O)OC)cc2)CC1 | ? | ? | 21µM* | -36% | -4% | -4%
CCNc1cc(N2CCN(C)CC2)ccc1[N+](=O)[O-] | -10% | -5% | -18% | -23% | 1% | 0%
CC(C)n1c(/C=C/[C@H](O)C[C@H](O)CC(=O)O)c(-c2ccc(F)cc2)c2ccccc21 | 35% | 29µM* | 18µM* | -5% | 8.2µM* | 9.2µM*
CCN(C(=O)Cn1c(=O)oc2cc(Cl)ccc21)c1cccc(C(F)(F)F)c1 | ? | -25% | ? | -92% | . | .
CN(C)c1ccc(C2C3C=CC(C3)C2(C#N)C(=O)O)c(Br)c1 (configuration not stated) | 4% | -2% | -2% | 0% | 13% | 4%
CC(C)NC(=O)N1CCC2(CC1)CCN(C(=O)Oc1ccccc1)CC2 | . | ? | -8% | . | . | .
CC(=NCc1cccnc1)c1c(O)n(-c2ccccc2C)c(=O)[nH]c1=O | -15% | 2% | 3% | -3% | 10% | 4%
Cc1cc([N+](=O)[O-])c2ccccc2[n+]1[O-] | 0.5µM* | 0.052µM* | 0.046µM* | -126% | 6.5µM* | 8.2µM*
Nc1ccc([N+](=O)[O-])cc1O | . | 22µM* | 24µM* | . | . | .
CS(=O)(=O)c1ccc(C2=C(CNC(=O)c3cccnc3)[C@H]3CC[C@@H](C2)N3Cc2ccccc2)cc1 | 6% | -18% | -2% | -14% | 1% | 0%
O=C(CCN1CC=C(c2ccccc2)CC1)NCc1ccccc1 | 0% | -29% | -8% | -5% | 1% | -1%
O=C(Cn1c(=O)n(CC2CCC(C(=O)NCCc3ccccc3)CC2)c(=O)c2ccccc21)Nc1cccc(F)c1 (configuration not stated) | ? | ? | ? | -10% | . | .
COc1ccc(-c2nn(CCC#N)cc2C(=O)NCc2ccccc2)cc1OC | 17% | -11% | -18% | 11% | 6% | 8%
CCOP(=O)(OCC)C(O)c1ccc2c(c1)OCO2 (configuration not stated) | 1% | 4% | 6% | 2% | 16% | 10%
Cc1ccc(C(O)(C(=O)OC(C)C)C(O)c2ccc(F)cc2)cc1 (configuration not stated) | . | 21µM* | ? | . | -4% | -1%
COc1ccc(NC(=O)c2ccco2)cc1NC(=O)COc1cc(C)cc(C)c1 | -4% | 5.8µM* | 8.2µM* | -29% | . | .
C=C1CCN(C(CC(C)C)C(=O)Nc2ccc(OC)cc2)S(=O)(=O)c2ccccc21 (configuration not stated) | ? | . | . | -17% | . | .
CN1CCN(S(=O)(=O)c2ccc(Cl)nc2)CC1 | -20% | -1% | 11% | 5% | 19% | 24%
COC(=O)c1c(N)n(Cc2ccc(OC)cc2)c2nc3ccccc3nc12 | -5% | 16µM* | ? | 0% | -25% | -23%
CCc1ccccc1N1C(=O)N(Cc2ccccc2C)c2ccccc2S1(=O)=O | 0% | 16µM* | ? | -47% | . | .
CCN(CC)CCN1C(=O)CN=C(c2ccccc2F)c2cc(Cl)ccc21 | . | 27µM* | ? | . | . | .
O=C1CC(N2CC=C(c3ccccc3)CC2)C(=O)N1c1ccc(F)cc1 (configuration not stated) | -8% | 18µM* | 15µM* | -15% | -10% | 0%
CN(Cc1ccc(OC(F)F)cc1)Cc1nc2c(Br)cc(Br)cc2c(=O)[nH]1 | ? | 16µM* | ? | -32% | 4% | 3%

Screening results as filed in PubChem.
